In PubChem BioAssay (NCI) one finds growth data, which are given here for 13 molecules.

What all share (assay): NCI-60 one-dose screen, 48 h (100 = growth as untreated, 0 = no growth, -100 = all killed)
Common to all, as to conditions: 10 µM unless noted

Assay [1] relates to SK-MEL-2 melanoma.
The test system of assay [2] is EKVX NSCLC.
For assay [3], the system named is SN12C renal.
For assay [4], the system named is UO-31 renal.
Assay [5] deals with TK-10 renal.
The subject of assay [6] is ACHN renal.
For assay [7], the system named is CAKI-1 renal.
Assay [8] concerns A498 renal.
Assay [9] has as its system CCRF-CEM leukemia.
The test system of assay [10] is MOLT-4 leukemia.

Molecules are shown by their SMILES. About 83,000 compounds went through this panel and 20% of them were active in at least one assay; those are over-represented in the sample as a whole.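 Assay: single dose, 48 h. Readout: percent growth (0 = no net growth; negative = cell death). Active: <10.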 A number with no mark means an inactive call. Calls of active or inactive are those of the source.

Regarding `COc1cc(/C=C2\C(=N)N=C(SCc3nc4ccccc4[nH]3)NC2=O)ccc1O`, the growth in [1] is 105%; in assay [2], 101%; in assay [3] it was 103%; in [4], 64.2%; in [5] it was 155%; in [6], 98.1%. The growth in assay [7] is 86%; in [8], 113%; in [9], 99.4%; in assay [10] it was 99.2%.

`COc1ccc2[nH]c(O)c(N=NC(=O)Cn3c(-c4ccccc4)nc4cc(C)ccc43)c2c1`: the growth in assay [1] is 88.4%; in assay [2], 66.3%; in assay [3], -73.7% (active); in [4], 49.7%; in assay [5], 97.7%; in assay [6], 41.1%. The growth was 61.9% in assay [7], 119% in assay [8], 8.31% (active) in [9] and 18.5% in assay [10].

Take `COc1cc2oc(-c3cccc(C(=O)Nc4ccc(Cl)cc4)c3)cc(=O)c2c(OCCNC(=O)[C@@H](N)CCC(=O)O)c1OC`: the growth was 104% in [1]; 70.8% in [2]; 61.6% in assay [3]; 80.1% in assay [4]; 114% in [5]; 92.5% in [6]. For the same molecule, the growth was 68.9% in assay [7], 157% in assay [8], 75.6% in assay [9] and 36.6% in assay [10].

On to `COc1ccc2oc3c4[nH]c5ccccc5c4c4c(c3c2c1)C(=O)N(C(=O)OC(C)(C)C)C4=O`, for which the growth in [1] was -46.8% (active); in assay [2], -18.9% (active); in [3] it was -19.3% (active); in assay [4] it was -12.8% (active); in assay [5], -11% (active); in assay [6], -22.3% (active). In addition, the growth in assay [7] was -15.3% (active); in assay [8], -10.9% (active); in [9], 6.52% (active); in assay [10], -28.4% (active).

Take `C=Cn1cc(C(=O)O)c(=O)c2cc(F)c(N3CCN(c4nccc(-c5nccs5)n4)CC3)cc21`: the growth in [1] is -83.2% (active); in [2], -24.2% (active); in assay [3], -16.8% (active); in assay [4] it was -61.5% (active); in [5], -13.2% (active); in assay [6], -43% (active). Moreover, the growth in assay [7] is -37.1% (active); in assay [8], -21.4% (active); in assay [9] it was 15.3%; in [10], 1.77% (active).

On to `COc1cc(/C=C/C(=O)c2nnn(-c3ccc(Cl)cc3)c2C)cc(OC)c1OC`, for which the growth was 51.3% in [1]; 10.1% in assay [2]; 15.5% in assay [3]; 54% in assay [4]; 86.7% in assay [5]; 42.4% in [6]. For the same molecule, the growth in assay [7] was 43.2%; in assay [8], 132%; in assay [9], -19.2% (active); in [10] it was -10.7% (active).

Regarding `COC(=O)/C=C/c1cccc2c1C(=O)NC(C)(c1cc3ccccc3oc1=O)N2` (stereo not given), the growth was -2.01% (active) in [1]; 78.2% in [2]; 73.8% in assay [3]; 31.3% in assay [4]; 49% in [5]; 30.8% in [6]. Moreover, the growth is 20.7% in assay [7], 49.7% in assay [8], 83.7% in [9] and 63% in assay [10].

As to `CC1CCCCN1CCCNC(=O)N/C(N)=N/c1nc2ccccc2s1` (stereo not given), the growth in [1] was 41.3%; in assay [2] it was 46.1%; in [3], 40.9%; in [4], 24.4%; in assay [5], 70.1%; in assay [6], 42.5%. The growth is 24.6% in assay [7], 104% in assay [8], 26.8% in assay [9] and 16.4% in [10].

With `COc1ccc(/C=C/c2n(Cc3ccc4ccccc4c3)c3ccccc3[n+]2Cc2ccc3ccccc3c2)cc1`, the growth in [1] was -93.7% (active); in [2], -82.7% (active); in [3], -88.8% (active); in assay [4], -93% (active); in assay [5], -93.7% (active); in assay [6], -100% (active). Besides, the growth is -100% (active) in assay [7], -79.8% (active) in [8], -24.2% (active) in [9] and -2.71% (active) in assay [10].

As to `CC(C)c1sc(NC(=O)c2cc(NC(=O)c3cc(NC(=O)c4nccn4C)cn3C)cn2C)nc1C(=O)NCCCN(C)C`, the growth is 80.8% in assay [1]; 105% in assay [2]; 85.7% in [3]; 98.1% in assay [4]; 97.9% in [5]; 108% in assay [6]. The growth in assay [7] was 102%; in assay [8], 116%; in assay [9], 19.3%; in [10], 65.8%.

Turning to `COc1c(F)ccc(C(=O)Nc2ccc3nc(NC(=O)C4CCCN(S(=O)(=O)c5ccc(C#N)cc5)C4)sc3c2)c1F` (stereo not given), the growth in assay [1] is 97.1%; in assay [2], 96.2%; in assay [3] it was 94.6%; in [4] it was 68.8%; in assay [5], 112%; in assay [6], 97.4%. Further, the growth in assay [7] is 90.6%; in assay [8], 101%; in [9] it was 92.2%; in assay [10], 62.4%.

For the molecule `COc1ccccc1C(=O)NN1C(=O)/C(=C/C2=Cc3ccccc3OC2)SC1=S`, the growth in assay [1] is 109%; in [2] it was 105%; in [3], 104%; in assay [4], 74%; in assay [5] it was 124%; in assay [6], 103%. The growth in assay [7] is 45.5%; in [8] it was 134%; in assay [9] it was 93.7%; in assay [10] it was 100%.

Regarding `O=C(O)Cn1c(O)c(/C=C2/C=c3cc4c(cc3=NC2=O)OCCO4)sc1=S`, the growth in [1] is 117%; in assay [2], 101%; in assay [3], 97.5%; in assay [4], 89.9%; in assay [5], 110%; in assay [6], 119%. Further, the growth in [7] was 99.3%; in assay [8] it was 118%; in assay [9] it was 97.3%; in assay [10], 105%.
